The values that follow come from PubChem BioAssay.

For part of these data: Results with a measured potency or affinity are listed apart. Inconclusive results are not listed. The source made the active and inactive calls.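 The calls were made as follows, unless noted: active = falling signal with fitted half-maximal potency no higher than twice the top valid tested dose; inconclusive = poor fit quality, or flat fit spanning -70% to -30%; inactive = potency over limit, rising signal, or flat fit inside 30%.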

Assay [1] is described as follows: small molecules captured by biotinylated probe aFSTL3 – biochemical, small-molecule microarray, fluorescence 635/667, stem cell growth factor project, primary screen (AID 1064).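 Also: measures binding of the biotinylated anti-FSTL3 antibody to printed compounds.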 The note with it: higher = more signal.
A short description of assay [2]: binders from COS7 lysate, DM2A8 probe, primary screen, torsin A project, cell lysate, small-molecule microarray, fluorescence 635/667 (AID 1065). The note with it: higher = more signal, COS7 lysate expressing mutant human TOR1A.
Assay [3] can be described thus: small molecules captured by biotinylated probe aFGF2 – biochemical, small-molecule microarray, fluorescence 635/667, stem cell growth factor project, primary screen (AID 1067).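 Also: measures binding of biotinylated aFGF2 protein to printed compounds on slides; z-score merges feature fluorescence and signal-to-noise across triplicate slides.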 The note with it: higher = more signal.
A short description of assay [4]: small molecules captured by biotinylated probe aFGF10 – biochemical, small-molecule microarray, fluorescence 635/667, stem cell growth factor project, primary screen (AID 1071).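 Also: score merges 667 nm spot intensity and signal to noise from triplicate slides.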 The note with it: higher = more signal.
Assay [5] addresses Neurogenic locus notch homolog protein 2 (Homo sapiens) (UniProt Q04721). The assay can be described thus: small molecules binding Notch2 protein – biochemical, small-molecule microarray, 635 nm fluorescence, stem cell growth factors, primary screen (AID 1073). The note with it: higher = more signal.
The target in assay [6] is Pro-neuregulin-1, membrane-bound isoform (Homo sapiens) (UniProt Q02297). The assay is described as follows: small molecules binding neuregulin-1 protein – biochemical, small-molecule microarray, fluorescence 635/667, psychiatric disease protein project, primary screen (AID 1075).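 Also: score combines 667 nm spot fluorescence with signal to noise.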 The note with it: NRG1 binding, 635 nm fluorescence, higher = more signal.
Assay [7] relates to Neuregulin-1 EGF-like domain. The assay can be described thus: small molecules binding NRG1 EGF domain – biochemical, small-molecule microarray, 635 nm fluorescence, primary screen (AID 1081).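 Also: binding of the protein to compounds printed on small-molecule microarray slides.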 The note with it: higher = more signal.
Assay [8] is described as follows: FRG1 expression reporter modulators in myotubes – cell-based, C2C12 myotubes, firefly/Renilla luciferase, luminescence, FRG1 inhibition for FSHD, primary screen (AID 1084). The note with it: FRG1 promoter luciferase, higher = more signal, called active from +8 up or from −8 down.
Assay [9] in a line: small molecules captured by biotinylated probe aFST – biochemical, small-molecule microarray, fluorescence 635/667, stem cell growth factor project, primary screen (AID 1086).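 Also: score merges 667 nm fluorescence with signal-to-noise of each printed compound spot.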 The note with it: higher = more signal.
Assay [10] is described as follows: binders of probe aHhip on microarray, primary screen, stem cell growth factor project, biochemical, small-molecule microarray, fluorescence 635/667 (AID 1087).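 Also: score merges spot fluorescence at 667nm with spot signal to noise ratio.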 The note with it: higher = more signal.
Assay [11] concerns PRMT1 (protein arginine N-methyltransferase 1). The assay is described as follows: small molecules binding arginine methyltransferase PRMT1 – biochemical, small-molecule microarray, 635 nm fluorescence, primary screen (AID 1088).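 Also: binding of Prmt1 protein to compounds spotted on small-molecule microarray slides.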 The note with it: higher = more signal.
Assay [12] in a line: growth effects on S. cerevisiae YJM789 – YJM789 clinical isolate, OD600, 24 h, basal, primary screen (AID 1089).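 Also: growth of clinical yeast isolate S. cerevisiae YJM 789 seeded 1000 cells per well.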 The note with it: higher = more signal, called active from +8 up or from −8 down.
The nature of assay [13]: S. pombe growth modifiers, basal conditions – strain 972, OD600, 24 h, no modulator, primary screen (AID 1090).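 Also: basal condition with compound alone and no growth modifier present.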 The note with it: S. pombe 972 growth, higher = more signal, called active from +8 up or from −8 down.
A short description of assay [14]: budding yeast growth modifiers under rapamycin – strain BY4716, OD600, 96 h, primary screen (AID 1091). The note with it: S. cerevisiae BY4716 + rapamycin, higher = more signal, called active from +8 up or from −8 down.
Assay [15] concerns the target Torsin-1A-interacting protein 2 (Homo sapiens) (UniProt Q8NFQ8). The assay is described as follows: small molecules binding lysate-expressed LULL1 – cell lysate, human LULL1 lysate, 635/667 nm fluorescence, primary screen (AID 1092).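 Also: probe is lysate of COS7 cells overexpressing human LULL1; score merges per-feature 667 nm fluorescence with signal-to-noise.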 The note with it: small-molecule microarray, hLULL1 lysate binding, 635 nm fluorescence; higher = more signal.
Assay [16] is described as follows: optical density change of DRC41 E. coli – strain DRC41, OD650, 24 h, E. coli filamentation project, primary screen (AID 1093).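 Also: MC1000 strain lacking acrAB efflux and sulA so SOS filamentation is blocked.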 The note with it: E. coli DRC41 growth, higher = more signal, called active from +8 up or from −8 down.
Assay [17] can be described thus: fungal growth arrest, C. neoformans – Alamar Blue, cherry-picks, dose response (AID 686998). The note with it: Cryptococcus neoformans growth, 24 h; series mostly up to 35 µM. For orientation: The colour change of resazurin is a common sign of viable cells or microbes.
Assay [18] is described as follows: C. neoformans lysis by adenylate kinase leakage – AK release luminescence, cherry-picks, dose response (AID 687000;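 active = fitted dose curve reaches 40% lysis signal rise at or below the highest valid concentration tested for that sample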;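 also: luminescent detection of adenylate kinase leaking from lysed yeast; 0% = median neutral control signal and 100% = double that signal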). The note with it: 4 h, 100% = twice the neutral-control signal; series mostly up to 15 µM.
Assay [19] in a line: viability loss in HepG2 hepatoma cells – cell-based, cherry-picks, set 2, cytotoxicity control, dose response (AID 687002;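 active = a dose-response fit showing signal loss, with half-maximal concentration no higher than twice the top tested dose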). The note with it: ATP luminescence (CellTiter-Glo), 48 h; series mostly up to 26 µM. For orientation: ATP-based viability assays read luminescence as a measure of living cells.
Assay [20] in a line: viability loss in HeLa cells – cell-based, ATP luminescence, cherry-pick samples, cytotoxicity control, dose response (AID 687004;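 active = a fitted half-maximal concentration no higher than twice the top valid tested dose, with signal falling as cells die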;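 also: 0% = neutral control median and -100% = staurosporine 10 µM control median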). The note with it: ATP luminescence (CellTiter-Glo), 48 h; series mostly up to 26 µM.

Chain of Pro-neuregulin-1, membrane-bound isoform (Homo sapiens) (Q02297 whole entry, looked up, the tested form may be a part, canonical isoform): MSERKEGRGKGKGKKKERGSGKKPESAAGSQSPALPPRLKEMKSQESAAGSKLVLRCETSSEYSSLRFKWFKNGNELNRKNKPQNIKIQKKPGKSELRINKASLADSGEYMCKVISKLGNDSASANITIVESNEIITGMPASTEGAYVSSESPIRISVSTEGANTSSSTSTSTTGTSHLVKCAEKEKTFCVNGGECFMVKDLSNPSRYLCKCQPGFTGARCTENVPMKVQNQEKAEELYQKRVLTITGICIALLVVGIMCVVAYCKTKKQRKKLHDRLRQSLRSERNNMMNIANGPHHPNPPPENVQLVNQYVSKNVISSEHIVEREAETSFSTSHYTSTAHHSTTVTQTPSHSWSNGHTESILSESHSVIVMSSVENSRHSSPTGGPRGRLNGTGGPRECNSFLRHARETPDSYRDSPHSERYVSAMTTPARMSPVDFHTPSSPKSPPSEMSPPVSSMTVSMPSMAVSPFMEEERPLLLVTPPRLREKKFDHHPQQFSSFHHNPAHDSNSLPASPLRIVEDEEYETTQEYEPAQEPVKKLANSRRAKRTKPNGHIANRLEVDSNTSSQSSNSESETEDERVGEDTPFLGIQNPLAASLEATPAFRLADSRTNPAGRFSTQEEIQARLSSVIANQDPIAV
Chain of Neurogenic locus notch homolog protein 2 (Homo sapiens) (Q04721 whole entry, looked up, canonical isoform): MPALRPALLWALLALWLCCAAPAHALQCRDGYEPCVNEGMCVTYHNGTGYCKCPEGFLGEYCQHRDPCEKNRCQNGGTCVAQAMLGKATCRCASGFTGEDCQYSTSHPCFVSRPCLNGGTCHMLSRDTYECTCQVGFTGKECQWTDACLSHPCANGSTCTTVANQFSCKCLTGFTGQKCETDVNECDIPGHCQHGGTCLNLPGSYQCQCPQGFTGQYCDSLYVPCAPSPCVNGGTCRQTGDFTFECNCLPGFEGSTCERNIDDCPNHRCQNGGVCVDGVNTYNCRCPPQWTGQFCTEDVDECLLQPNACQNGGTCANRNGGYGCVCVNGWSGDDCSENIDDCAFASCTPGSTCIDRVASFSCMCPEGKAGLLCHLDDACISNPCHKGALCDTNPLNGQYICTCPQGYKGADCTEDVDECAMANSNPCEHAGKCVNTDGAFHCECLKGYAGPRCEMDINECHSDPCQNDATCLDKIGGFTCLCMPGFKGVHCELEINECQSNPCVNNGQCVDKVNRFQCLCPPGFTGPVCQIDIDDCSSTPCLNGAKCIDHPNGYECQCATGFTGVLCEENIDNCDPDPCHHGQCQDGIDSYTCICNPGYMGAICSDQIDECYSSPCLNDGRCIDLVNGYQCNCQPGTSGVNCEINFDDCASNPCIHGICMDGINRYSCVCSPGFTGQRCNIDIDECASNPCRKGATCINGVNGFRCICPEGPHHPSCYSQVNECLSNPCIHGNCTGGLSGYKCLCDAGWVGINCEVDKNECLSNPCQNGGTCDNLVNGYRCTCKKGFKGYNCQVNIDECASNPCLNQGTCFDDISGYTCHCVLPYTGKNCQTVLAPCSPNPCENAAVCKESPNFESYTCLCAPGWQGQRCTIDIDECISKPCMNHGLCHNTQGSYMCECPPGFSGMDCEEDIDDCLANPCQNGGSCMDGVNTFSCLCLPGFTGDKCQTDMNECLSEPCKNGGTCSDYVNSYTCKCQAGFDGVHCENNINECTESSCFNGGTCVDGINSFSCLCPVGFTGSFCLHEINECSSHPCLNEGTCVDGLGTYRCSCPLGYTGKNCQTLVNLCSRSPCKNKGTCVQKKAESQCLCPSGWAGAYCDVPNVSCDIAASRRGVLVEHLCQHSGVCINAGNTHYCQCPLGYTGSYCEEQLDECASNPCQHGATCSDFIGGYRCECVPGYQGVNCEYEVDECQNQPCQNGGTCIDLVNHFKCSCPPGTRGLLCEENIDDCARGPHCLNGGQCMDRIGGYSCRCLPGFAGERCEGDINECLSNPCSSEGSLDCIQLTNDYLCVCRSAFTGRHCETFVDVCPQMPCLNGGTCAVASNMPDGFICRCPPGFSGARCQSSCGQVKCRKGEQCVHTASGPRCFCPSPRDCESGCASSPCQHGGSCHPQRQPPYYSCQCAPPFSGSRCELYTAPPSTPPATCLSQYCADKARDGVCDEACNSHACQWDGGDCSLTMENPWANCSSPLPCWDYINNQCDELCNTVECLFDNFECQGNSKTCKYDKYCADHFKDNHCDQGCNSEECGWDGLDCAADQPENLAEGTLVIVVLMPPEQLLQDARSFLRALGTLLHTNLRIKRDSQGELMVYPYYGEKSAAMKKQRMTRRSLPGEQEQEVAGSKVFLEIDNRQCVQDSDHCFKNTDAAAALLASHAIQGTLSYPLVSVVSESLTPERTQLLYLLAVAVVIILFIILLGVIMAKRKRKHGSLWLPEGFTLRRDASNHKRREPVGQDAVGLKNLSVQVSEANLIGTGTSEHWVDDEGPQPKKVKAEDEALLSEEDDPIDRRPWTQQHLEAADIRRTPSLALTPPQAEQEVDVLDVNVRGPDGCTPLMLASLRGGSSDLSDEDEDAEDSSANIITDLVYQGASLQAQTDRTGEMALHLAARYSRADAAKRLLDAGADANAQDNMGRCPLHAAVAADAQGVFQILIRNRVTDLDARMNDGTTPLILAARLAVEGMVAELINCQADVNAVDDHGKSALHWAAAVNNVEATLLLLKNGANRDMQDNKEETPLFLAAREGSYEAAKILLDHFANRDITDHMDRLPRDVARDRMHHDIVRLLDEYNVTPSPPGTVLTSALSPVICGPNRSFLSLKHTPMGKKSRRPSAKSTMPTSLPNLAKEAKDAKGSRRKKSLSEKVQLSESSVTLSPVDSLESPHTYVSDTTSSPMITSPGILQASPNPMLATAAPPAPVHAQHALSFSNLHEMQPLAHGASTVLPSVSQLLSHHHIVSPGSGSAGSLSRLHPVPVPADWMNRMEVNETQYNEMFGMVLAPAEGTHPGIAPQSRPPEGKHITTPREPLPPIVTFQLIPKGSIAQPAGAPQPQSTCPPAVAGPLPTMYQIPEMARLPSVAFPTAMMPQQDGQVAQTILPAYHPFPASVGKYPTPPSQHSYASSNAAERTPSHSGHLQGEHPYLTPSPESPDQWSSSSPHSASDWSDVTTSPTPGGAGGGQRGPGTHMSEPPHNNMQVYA
Chain of Torsin-1A-interacting protein 2 (Homo sapiens) (Q8NFQ8 whole entry, looked up): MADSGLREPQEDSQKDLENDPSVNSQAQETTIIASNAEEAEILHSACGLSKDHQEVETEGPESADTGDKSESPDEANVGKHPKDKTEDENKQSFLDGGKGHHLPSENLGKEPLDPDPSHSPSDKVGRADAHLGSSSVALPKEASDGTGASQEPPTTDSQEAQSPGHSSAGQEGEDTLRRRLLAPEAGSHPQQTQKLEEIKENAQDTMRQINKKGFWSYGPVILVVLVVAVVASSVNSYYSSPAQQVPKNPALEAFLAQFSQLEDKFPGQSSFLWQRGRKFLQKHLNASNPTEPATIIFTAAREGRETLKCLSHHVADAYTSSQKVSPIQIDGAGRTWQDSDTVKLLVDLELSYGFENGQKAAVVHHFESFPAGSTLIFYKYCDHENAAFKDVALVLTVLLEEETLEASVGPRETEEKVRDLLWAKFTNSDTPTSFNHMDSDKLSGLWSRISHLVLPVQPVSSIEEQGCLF

For the molecule `C=C1C=C(Br)C2(OCCCO2)[C@H]2OC12` (some centres undefined), the composite z-score in [1] is -0.199; in [2], 0.249; in [3] it was -0.128; in [4], 0.325; in [5], -0.175; in [6], -0.188. The composite z-score was -0.221 in [7]; 0.206 in assay [9]; 0.0274 in assay [10]; -0.83 in assay [11]; -0.38 in assay [15]. Further, the z-score in assay [8] is 1.04 (inactive); in assay [12], -0.23 (inactive); in assay [13], -0.54 (inactive); in assay [14], 0.405 (inactive); in assay [16], 0.294 (inactive).

In the case of `C=C(/C(=C/C[C@H](OC(=O)c1ccncc1)c1cccc(OCCO)c1)c1cc(C(=O)OC)ccc1OC)C(C)C`, the composite z-score in assay [1] was -0.0743; in assay [2] it was 1.66; in assay [3] it was -0.113; in [4], 0.382; in assay [5], 0.191; in assay [6], -0.389. In addition, the composite z-score was 0.73 in assay [7]; -0.179 in assay [9]; -0.0631 in assay [10]; 1.26 in assay [11]; 1.23 in [15]. Also, the z-score in assay [8] was -1.23 (inactive); in assay [12], 0.195 (inactive); in assay [13], -0.382 (inactive); in assay [14], 0.947 (inactive); in assay [16] it was 1.22 (inactive).

On to `CC(C)N1CC=CC23O[C@@H]4/C=C\CCCOC(=O)C4[C@H]2C(=O)N(CCCO)[C@@H]3C1=O` (some centres undefined), for which the composite z-score was 0.495 in [1]; 2.3 in assay [2]; -0.01 in [3]; 0.215 in assay [4]; -0.615 in assay [5]; 0.0034 in assay [6]. The composite z-score in assay [7] is 1.14; in assay [9], -0.623; in assay [10], -0.374; in assay [11], -0.78; in assay [15], 2.15. For the same molecule, the z-score in assay [8] is 1 (inactive); in assay [12], 0.759 (inactive); in assay [13] it was -0.76 (inactive); in assay [14], 0.752 (inactive); in assay [16] it was 1.77 (inactive).

As for `CC=Cc1ccc2n(c1=O)C[C@H]1[C@H](CO)[C@@H](C(=O)N3CCc4ccccc4C3)N(C(=O)C3CC3)[C@@H]21` (mixture of isomers), the molecule was called inactive in [17], in assay [18] and in assay [19].

For the molecule `C[C@@H]1CN([C@H](C)CO)C(=O)c2cc(NC(=O)Nc3cccc4ccccc34)ccc2O[C@@H](C)CCCCO[C@@H]1CN(C)Cc1ccc2c(c1)OCO2`, the call in [17], in assay [18], in assay [19] and in assay [20] was inactive.

`CC(C)NC(=O)NCC[C@H]1CC[C@H](NC(=O)CN(C)C)[C@H](CO)O1`: the molecule was called inactive in [17], in assay [18], in assay [19] and in assay [20].

As for `CNC[C@@H]1Oc2c(NS(=O)(=O)c3cccs3)cccc2C(=O)N([C@@H](C)CO)C[C@H]1C`, the call in assay [17], in assay [18], in assay [19] and in assay [20] was inactive.

With `Cc1cc(C)c(NC(=O)C2CCC(=O)N2)c(C)c1` (centres undefined), the outcome in assay [17], in assay [18], in assay [19] and in assay [20] was inactive.

Take `CCC(C)(C(=O)NC1CCCCC1)N(C(=O)C1CCC(=O)N1)c1ccccc1` (centres undefined): the molecule was classed as inactive in assay [17], in assay [18], in assay [19] and in assay [20].

For `C[C@H]1CN([C@@H](C)CO)C(=O)c2cccc(NS(=O)(=O)c3cn(C)cn3)c2O[C@@H]1CN(C)CC1CCCCC1`, the outcome in assay [17], in assay [18], in assay [19] and in [20] was inactive.

As to `O=C(C[C@H]1CC[C@@H]2[C@H](COC[C@@H](O)CN2Cc2cccc(C(F)(F)F)c2)O1)NCc1ccc(Cl)cc1`, the call in assay [17], in [18], in assay [19] and in assay [20] was inactive.

With `CO[C@@H]1CN(C)C(=O)c2ccc(NC(=O)NC(C)C)cc2OC[C@H](C)NC[C@@H]1C`, the molecule was classed as inactive in assay [17], in assay [18], in assay [19] and in assay [20].

`Cc1cccc(NC(=O)C2NC(=O)CC2c2ccccc2)c1C` (centres undefined): the call in assay [17], in assay [18], in assay [19] and in [20] was inactive.

As for `Cc1noc(C)c1NC(=O)N(C)C[C@@H]1Oc2ccc(NS(=O)(=O)c3cn(C)cn3)cc2CC(=O)N([C@H](C)CO)C[C@H]1C`, the result in [17], in assay [18], in [19] and in [20] was inactive.

Consider `O=C(c1ccco1)N1N=C(c2cccs2)CC1c1ccccc1O` (centres undefined), for which the call in assay [17], in assay [18], in assay [19] and in assay [20] was inactive.

Regarding `Cc1ccc(N(CC(N)=O)S(=O)(=O)c2ccc(F)cc2)cc1`, the result in assay [17], in [18], in assay [19] and in assay [20] was inactive.

Turning to `C[C@@H]1CN([C@@H](C)CO)C(=O)CCCn2cc(nn2)CO[C@@H]1CN(C)C(=O)NC1CCCC1`, the molecule was called inactive in assay [17], in assay [18], in assay [19] and in [20].

For `CO[C@H]1CN(C)C(=O)c2cc(NS(=O)(=O)CC(F)(F)F)ccc2OC[C@H](C)N(Cc2cccnc2)C[C@@H]1C`, the molecule was classed as inactive in assay [17], in assay [18], in [19] and in [20].

In the case of `COc1ccccc1CNC(=O)C[C@@H]1C[C@H]2c3cc(NC(=O)Nc4ccccc4F)ccc3O[C@H]2[C@@H](CO)O1`, the molecule was called inactive in assay [17], in assay [18], in assay [19] and in assay [20].

On to `CO[C@@H]1CN(C)C(=O)c2cc(NC(=O)C3CC3)ccc2OC[C@H](C)N(C(=O)c2ccncc2)C[C@H]1C`, for which the outcome in assay [17], in assay [18], in assay [19] and in [20] was inactive.

Consider `Cc1ccccc1S(=O)(=O)N[C@H]1CC[C@H](CCNS(=O)(=O)c2cccc(F)c2)O[C@H]1CO`, for which the outcome in assay [17], in assay [18], in [19] and in assay [20] was inactive.

With `Cc1ccc(S(=O)(=O)N[C@@H]2CC[C@H](CCNC(=O)C3CCCC3)O[C@@H]2CO)cc1`, the call in assay [17], in assay [18], in [19] and in assay [20] was inactive.

As to `Cc1noc(C)c1NC(=O)N(C)C[C@H]1Oc2ccc(NS(=O)(=O)c3cn(C)cn3)cc2CC(=O)N([C@H](C)CO)C[C@H]1C`, the outcome in [17], in [18], in assay [19] and in assay [20] was inactive.

For `CN1C(=O)c2cc(NS(C)(=O)=O)ccc2OC[C@@H]2O[C@@H](CC(=O)O)CC[C@H]21`, the call in assay [17], in assay [18], in assay [19] and in assay [20] was inactive.

For the molecule `O=C(NCC[C@H]1CC[C@H](NS(=O)(=O)c2ccc(F)cc2)[C@@H](CO)O1)c1ccc2c(c1)OCO2`, the molecule was classed as inactive in assay [17], in assay [18], in assay [19] and in assay [20].

For the molecule `COc1ccc(CN(C)C[C@H]2OCCCC[C@@H](C)Oc3ccc(NC(=O)c4ccccc4)cc3C(=O)N([C@H](C)CO)C[C@@H]2C)cc1`, the result in assay [17], in [18], in assay [19] and in assay [20] was inactive.

Regarding `C[C@@H]1CN([C@@H](C)CO)C(=O)c2cc(N(C)C)ccc2O[C@@H]1CN(C)C(=O)Nc1ccc(C(F)(F)F)cc1`, the result in assay [17], in [18], in [19] and in assay [20] was inactive.

In the case of `COc1ccc(-c2cnc3c(c2)C(=O)N([C@@H](C)CO)C[C@H](C)[C@@H](CN(C)S(C)(=O)=O)O3)cc1`, the call in [17], in [18], in assay [19] and in [20] was inactive.

As to `CCCC(=O)N1CCCC1(C)C(=O)Nc1cc(C)ccc1C` (centres undefined), the molecule was called inactive in [17], in [18], in assay [19] and in [20].

As to `COC(=O)N(C)C[C@H]1OCc2cn(nn2)CCCC(=O)N([C@@H](C)CO)C[C@@H]1C`, the molecule was classed as inactive in [17], in assay [18], in assay [19] and in assay [20].

For the molecule `C[C@H](CO)N1C[C@H](C)[C@H](CN(C)S(=O)(=O)c2ccc(F)cc2)Oc2ccc(NS(=O)(=O)c3ccc(Cl)cc3)cc2C1=O`, the molecule was called inactive in [17], in assay [18], in assay [19] and in assay [20].
